Test [1] is described as follows: NCI Yeast Anticancer Drug Screen. Data for the rad50 strain (AID 155).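 Also: 0% = growth of vehicle-only cultures of the same strain.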 The settings on record: S. cerevisiae rad50 strain growth inhibition, stronger effect = higher value. An outline of the steps:
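Inhibition values express reduced yeast growth in compound-treated cultures relative to vehicle-treated controls.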

The nature of test [2]: NCI Yeast Anticancer Drug Screen. Data for the mec2-1 strain (AID 157). The settings on record: S. cerevisiae mec2-1 strain, stronger effect = higher value. The gist of the method:
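Each compound was tested on mec2-1 yeast, a strain altered in DNA damage repair or cell cycle control. Growth inhibition is reported relative to vehicle.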

Test [3] can be described thus: NCI Yeast Anticancer Drug Screen. Data for the sgs1 mgt1 strain (AID 161).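 Also: 0% = growth of cultures given vehicle only.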 The settings on record: S. cerevisiae sgs1 mgt1 strain, stronger effect = higher value. The gist of the method: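 Read-out: growth inhibition vs vehicle controls. Cells: mutant yeast strain deficient in DNA damage repair.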
A short description of test [4]: NCI Yeast Anticancer Drug Screen. Data for the cln2 rad14 strain (AID 165).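 Also: 0% = growth equal to vehicle treated cultures.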 The settings on record: S. cerevisiae cln2 rad14 strain, stronger effect = higher value. An outline of the steps:
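Test compounds were added to cln2 rad14 yeast cultures; inhibition of growth was then determined by comparison with vehicle treatment.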

The nature of test [5]: NCI Yeast Anticancer Drug Screen. Data for the mlh1 rad18 strain (AID 175). Conditions: S. cerevisiae mlh1 rad18 strain growth inhibition, stronger effect = higher value. The gist of the method:
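Inhibition values reflect reduced growth of mutant yeast versus vehicle-treated controls following compound exposure; the mutations affect DNA damage repair.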

Test [6] in a line: NCI Yeast Anticancer Drug Screen. Data for the bub3 strain (AID 167). Conditions: S. cerevisiae bub3 mutant strain, stronger effect = higher value. An outline of the steps: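 Steps: expose the mutant yeast strain to compound; grow alongside vehicle-treated cultures; measure growth; express inhibition against the vehicle cultures.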
The mark [7] stands for this setting: at 5.0 µM (retest, dose inferred, filed as 0.5).
Setting [8] is: at 50.0 µM (retest, dose inferred, filed as 5.0).

SMILES strings stand for the structures. This is part of a sample that, as a whole, favours compounds with a hit. Of some 79,000 tested, about 15% had one in any assay. Unmarked numbers belong to inactive results. Activity calls are given as the source filed them. Rule as the data show it: active = growth inhibition above about 70%; inactive = the rest.

Turning to `CCCCCCCCCCCCCCCCn1cc(C(O)CN(C)C)c2ccccc21` (configuration not stated), the growth inhibition in test [1] (setting [7]) was -4%; in test [1] (setting [8]) it was 98% (active); in test [1] (at 50.0 µM) it was 32.2%; in test [2] (setting [7]) it was -1%; in test [2] (setting [8]), 99% (active); in test [2] (at 50.0 µM), 99.1% (active). In addition, the growth inhibition was -1% in test [3] (setting [7]); 98% (active) in test [3] (setting [8]); 49.5% in test [3] (at 50.0 µM); -3% in test [4] (setting [7]); 89% (active) in test [4] (setting [8]); 98.3% (active) in test [4] (at 50.0 µM). The values for the growth inhibition in test [5] (setting [7]), in test [5] (setting [8]) and in test [5] (at 50.0 µM) were -2%, 98% (active) and 94.9% (active), respectively.

Take `COC(=O)[C@@H]1c2cc3c(c(O)c2[C@@H](OC)C[C@@]1(C)O)C(=O)c1c(O)cc2c(c1C3=O)OC1O[C@@]2(C)[C@H](O)[C@@H](N(C)C)[C@@H]1O`: the growth inhibition in test [1] (setting [7]) was 15%; in test [1] (setting [8]), 98% (active); in test [1] (at 50.0 µM), 64.2%; in test [2] (setting [7]) it was 10%; in test [2] (setting [8]) it was 95% (active); in test [2] (at 50.0 µM), 94% (active). The growth inhibition in test [3] (setting [7]) is 9%; in test [3] (setting [8]) it was 98% (active); in test [3] (at 50.0 µM), 94% (active); in test [4] (setting [7]), 4%; in test [4] (setting [8]), 97% (active); in test [4] (at 50.0 µM) it was 87.5% (active). Further, the growth inhibition in test [6] (setting [7]) is 5%; in test [6] (setting [8]), 97% (active); in test [6] (at 50.0 µM) it was 92.8% (active); in test [5] (setting [7]) it was 12%; in test [5] (setting [8]), 97% (active); in test [5] (at 50.0 µM), 92.4% (active).

Take `CN(C)N=Nc1ccc(-c2ccccc2)cc1`: the growth inhibition in test [1] (setting [7]) is 24%; in test [1] (setting [8]), 95% (active); in test [1] (at 50.0 µM) it was 87.8% (active); in test [2] (setting [7]), 42%; in test [2] (setting [8]), 92% (active); in test [2] (at 50.0 µM), 78.3% (active). Moreover, the growth inhibition in test [3] (setting [7]) was 6%; in test [3] (setting [8]) it was 60%; in test [3] (at 50.0 µM) it was 81.8% (active); in test [4] (setting [7]) it was 30%; in test [4] (setting [8]), 85% (active); in test [4] (at 50.0 µM), 74.2% (active). Also, the growth inhibition in test [6] (setting [7]) was 37%; in test [6] (setting [8]), 64%; in test [6] (at 50.0 µM), 86.5% (active); in test [5] (setting [7]) it was 38%; in test [5] (setting [8]), 89% (active); in test [5] (at 50.0 µM), 84.5% (active).

Turning to `CCOC(=O)C(C(=O)OCC)C(=O)c1ccc2c(c1)OCO2`, the growth inhibition is 3% in test [1] (setting [7]); 83% (active) in test [1] (setting [8]); 52.4% in test [1] (at 50.0 µM); 2% in test [2] (setting [7]); 75% (active) in test [2] (setting [8]); 35.5% in test [2] (at 50.0 µM). For the same molecule, the growth inhibition in test [3] (setting [7]) was 5%; in test [3] (setting [8]), 90% (active); in test [3] (at 50.0 µM) it was 86.9% (active); in test [4] (setting [7]), 10%; in test [4] (setting [8]) it was 21%; in test [4] (at 50.0 µM), 1.25%. For the same molecule, the growth inhibition in test [6] (setting [7]) was 7%; in test [6] (setting [8]) it was 81% (active); in test [6] (at 50.0 µM), 89.2% (active); in test [5] (setting [7]) it was 4%; in test [5] (setting [8]) it was 94% (active); in test [5] (at 50.0 µM), 60.4%.

In the case of `COc1ccc(/C(=N\Nc2ccc(Br)cc2)c2ccccc2/C(=N/Nc2ccc(Br)cc2)c2ccccc2OC)cc1`, the growth inhibition is 1% in test [1] (setting [7]); -3% in test [1] (setting [8]); 96% (active) in test [1] (at 50.0 µM); -13% in test [2] (setting [7]); 11% in test [2] (setting [8]); 76.3% (active) in test [2] (at 50.0 µM). Moreover, the growth inhibition in test [3] (setting [7]) was 5%; in test [3] (setting [8]), 18%; in test [3] (at 50.0 µM) it was 97.2% (active); in test [4] (setting [7]), 2%; in test [4] (setting [8]) it was 11%; in test [4] (at 50.0 µM), 54.6%. Moreover, the growth inhibition in test [5] (setting [7]) is 11%; in test [5] (setting [8]), 33%; in test [5] (at 50.0 µM) it was 96.3% (active).

Regarding `Cc1ccccc1N=Nc1ccccc1`, the growth inhibition in test [1] (setting [7]) was 21%; in test [1] (setting [8]), 98% (active); in test [1] (at 50.0 µM), 99.4% (active); in test [2] (setting [7]), 17%; in test [2] (setting [8]), 99% (active); in test [2] (at 50.0 µM) it was 99.4% (active). For the same molecule, the growth inhibition in test [3] (setting [7]) was 22%; in test [3] (setting [8]), 99% (active); in test [3] (at 50.0 µM) it was 99.5% (active); in test [4] (setting [7]), 12%; in test [4] (setting [8]) it was 98% (active); in test [4] (at 50.0 µM), 99.3% (active). Further, the growth inhibition is 48% in test [6] (setting [7]); 98% (active) in test [6] (setting [8]); 99.3% (active) in test [6] (at 50.0 µM); 39% in test [5] (setting [7]); 98% (active) in test [5] (setting [8]); 99.4% (active) in test [5] (at 50.0 µM).

Consider `CCOC(=O)CCCCCN`, for which the growth inhibition in test [1] (setting [7]) was 6%; in test [1] (setting [8]), 8%; in test [1] (at 50.0 µM) it was -4.55%; in test [2] (setting [7]) it was 1%; in test [2] (setting [8]) it was 2%; in test [2] (at 50.0 µM), -7.75%. For the same molecule, the growth inhibition in test [3] (setting [7]) was 1%; in test [3] (setting [8]) it was 7%; in test [3] (at 50.0 µM), 34.1%; in test [4] (setting [7]), 9%; in test [4] (setting [8]), -2%; in test [4] (at 50.0 µM), -39.5%. For the same molecule, the growth inhibition in test [5] (setting [7]) is 5%; in test [5] (setting [8]) it was 6%; in test [5] (at 50.0 µM), -30.3%.

`CN(C)C1CCC2C3CCC4=CC(=O)CCC4(C)C3CCC21C` (configuration not stated): the growth inhibition in test [1] (setting [7]) was 2%; in test [1] (setting [8]) it was 28%; in test [1] (at 50.0 µM) it was 77.1% (active); in test [2] (setting [7]), 17%; in test [2] (setting [8]), 21%; in test [2] (at 50.0 µM), 48%. The growth inhibition was 8% in test [3] (setting [7]); 39% in test [3] (setting [8]); 69.5% in test [3] (at 50.0 µM); 55% in test [4] (setting [8]); 47.1% in test [4] (at 50.0 µM); 2% in test [6] (setting [7]). Further, the growth inhibition in test [6] (setting [8]) is -63%; in test [6] (at 50.0 µM), 40%; in test [5] (setting [7]), 2%; in test [5] (setting [8]), 35%; in test [5] (at 50.0 µM) it was 51.7%.

Turning to `c1ccc(-c2cc(N3CCCCC3)c(-c3ccccc3)o2)cc1`, the growth inhibition in test [1] (setting [7]) is -1%; in test [1] (setting [8]) it was 11%; in test [1] (at 50.0 µM), 21.4%; in test [2] (setting [7]), 9%; in test [2] (setting [8]), 14%; in test [2] (at 50.0 µM) it was 1.1%. Also, the growth inhibition in test [3] (setting [7]) was 8%; in test [3] (setting [8]) it was 28%; in test [3] (at 50.0 µM), 44.4%; in test [4] (setting [7]) it was 1%; in test [4] (setting [8]), 0%; in test [4] (at 50.0 µM), -5.7%. The growth inhibition is 15% in test [5] (setting [7]), 43% in test [5] (setting [8]) and 25.1% in test [5] (at 50.0 µM).

With `O=S(=O)(Nc1ccccc1)c1ccccc1C=C(c1ccccc1)c1ccccc1`, the growth inhibition in test [1] (setting [7]) is 37%; in test [1] (setting [8]), 75% (active); in test [1] (at 50.0 µM) it was 85.1% (active); in test [2] (setting [7]), 35%; in test [2] (setting [8]) it was 90% (active); in test [2] (at 50.0 µM) it was 86% (active). Also, the growth inhibition is 46% in test [3] (setting [7]); 90% (active) in test [3] (setting [8]); 86.5% (active) in test [3] (at 50.0 µM); 13% in test [4] (setting [7]); 84% (active) in test [4] (setting [8]); 80.3% (active) in test [4] (at 50.0 µM). In addition, the growth inhibition was 43% in test [6] (setting [7]); 82% (active) in test [6] (setting [8]); 80.3% (active) in test [6] (at 50.0 µM); 81% (active) in test [5] (setting [7]); 84% (active) in test [5] (setting [8]); 85.8% (active) in test [5] (at 50.0 µM).

The values above are taken from PubChem BioAssay (NCI).
